Test results as given in PubChem BioAssay (EPA / NIEHS).
Activity calls are given as the source filed them. The calls were made as follows: active = hit-call score of the fitted dose curve at least 0.9, where 1 is the maximum; inactive = score below 0.9.

How the values were obtained:
[1] = ATG_ISRE_CIS: Attagene CIS-FACTORIAL HepG2 Assay for human Interferon Regulatory Factor 1 (IRF1) binding to an Interferon-Stimulated Response Element (ISRE) (AID 2282948); settings: HepG2 ISRE cis-reporter (Attagene), mRNA transcription readout; actives raise or lower the signal
How it was run: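 Transfected HepG2 (multiple reporter transcription units, cis elements) dosed 24 h. RNA → oligo(dT) RT → PCR → 6-FAM primer extension → HpaI → CE. DMSO = negative control/baseline.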

[2] = ATG_M_32_CIS: Attagene CIS-FACTORIAL HepG2 Assay for M32 Transcription Factor (Internal Marker) (AID 2282949); settings: HepG2 Attagene cis-factorial M32 reporter, mRNA; actives raise or lower the signal;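 also: background control marker of the multiplexed CIS panel rather than a real target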
How it was run: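 Internal background marker read-out: RT-PCR/capillary electrophoresis fluorescence of reporter transcripts from transiently transfected HepG2 cells after 24 h chemical exposure. Activity fitted bidirectionally relative to DMSO negative control.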

[3] = target: Hypoxia-inducible factor 1-alpha (Homo sapiens) (UniProt Q16665); experiment: ATG_HIF1a_CIS: Attagene CIS-FACTORIAL HepG2 Assay for human Hypoxia Inducible Factor 1 (HIF1A) (AID 2282951); settings: HepG2 Attagene cis-factorial HIF1a reporter transcription; actives raise or lower the signal
Chain of Hypoxia-inducible factor 1-alpha (Homo sapiens) (Q16665 whole entry, looked up): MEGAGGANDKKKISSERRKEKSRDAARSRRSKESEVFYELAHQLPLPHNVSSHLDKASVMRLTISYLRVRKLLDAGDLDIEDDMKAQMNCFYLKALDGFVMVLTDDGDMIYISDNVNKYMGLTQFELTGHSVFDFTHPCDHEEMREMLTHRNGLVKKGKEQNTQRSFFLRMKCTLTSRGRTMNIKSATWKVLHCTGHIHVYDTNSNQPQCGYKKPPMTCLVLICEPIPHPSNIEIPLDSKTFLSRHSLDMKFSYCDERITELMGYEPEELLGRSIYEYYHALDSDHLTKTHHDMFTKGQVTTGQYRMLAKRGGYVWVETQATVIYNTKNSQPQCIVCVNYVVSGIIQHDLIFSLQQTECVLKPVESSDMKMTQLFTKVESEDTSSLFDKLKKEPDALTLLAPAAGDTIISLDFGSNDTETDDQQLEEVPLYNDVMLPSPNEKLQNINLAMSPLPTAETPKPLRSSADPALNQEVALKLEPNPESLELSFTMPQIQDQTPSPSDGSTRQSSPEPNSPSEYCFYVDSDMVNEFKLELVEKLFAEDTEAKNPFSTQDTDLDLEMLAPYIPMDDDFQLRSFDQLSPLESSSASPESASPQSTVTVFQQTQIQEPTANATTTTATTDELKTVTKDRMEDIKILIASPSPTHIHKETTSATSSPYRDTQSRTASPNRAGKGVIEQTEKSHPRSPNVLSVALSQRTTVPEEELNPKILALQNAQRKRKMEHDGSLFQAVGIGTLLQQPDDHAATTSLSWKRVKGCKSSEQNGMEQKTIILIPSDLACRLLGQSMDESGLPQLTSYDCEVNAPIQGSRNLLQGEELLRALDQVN
How it was run: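 HepG2 cells transiently transfected with multiple cis-regulated reporter transcription units measure endogenous transcription factor activity. After 24 h exposure, reporter mRNA is quantified by RT-PCR with 6-FAM labelling, HpaI digestion and capillary electrophoresis. Bidirectional fitting against DMSO.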

[4] = target: Hepatocyte nuclear factor 6 (Homo sapiens) (UniProt Q9UBC0); experiment: ATG_HNF6_CIS: Attagene CIS-FACTORIAL HepG2 Assay for human Hepatocyte Nuclear Factor 6 (HNF6) (AID 2282952); settings: HepG2 Attagene cis-factorial HNF6 reporter transcription; actives raise or lower the signal
Chain of Hepatocyte nuclear factor 6 (Homo sapiens) (Q9UBC0 whole entry, looked up, the tested form may be a part): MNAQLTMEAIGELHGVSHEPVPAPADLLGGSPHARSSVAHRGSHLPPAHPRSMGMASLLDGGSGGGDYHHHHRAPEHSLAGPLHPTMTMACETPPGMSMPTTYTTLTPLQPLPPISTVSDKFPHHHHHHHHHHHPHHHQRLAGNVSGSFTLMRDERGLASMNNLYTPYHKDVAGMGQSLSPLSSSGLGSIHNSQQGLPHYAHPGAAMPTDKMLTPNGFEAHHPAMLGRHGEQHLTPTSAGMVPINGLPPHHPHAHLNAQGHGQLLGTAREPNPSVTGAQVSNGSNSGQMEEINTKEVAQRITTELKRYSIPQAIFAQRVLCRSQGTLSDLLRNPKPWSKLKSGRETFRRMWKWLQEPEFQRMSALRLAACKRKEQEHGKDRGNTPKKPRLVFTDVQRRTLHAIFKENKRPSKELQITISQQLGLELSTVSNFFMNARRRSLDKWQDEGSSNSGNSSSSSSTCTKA
How it was run: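 Reporter mRNA induction or loss in HepG2 after 24 h exposure; transient cis-MRTU transfection; fragments quantified by capillary electrophoresis; bidirectional analysis, DMSO as negative control.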

[5] = target: Heat shock factor protein 1 (Homo sapiens) (UniProt Q00613); experiment: ATG_HSE_CIS: Attagene CIS-FACTORIAL HepG2 Assay for human Heat Shock Transcription Factor 1 (HSE) (AID 2282953); settings: HepG2 HSE cis-reporter, Attagene RNA transcription; actives raise or lower the signal
Chain of Heat shock factor protein 1 (Homo sapiens) (Q00613 whole entry, looked up): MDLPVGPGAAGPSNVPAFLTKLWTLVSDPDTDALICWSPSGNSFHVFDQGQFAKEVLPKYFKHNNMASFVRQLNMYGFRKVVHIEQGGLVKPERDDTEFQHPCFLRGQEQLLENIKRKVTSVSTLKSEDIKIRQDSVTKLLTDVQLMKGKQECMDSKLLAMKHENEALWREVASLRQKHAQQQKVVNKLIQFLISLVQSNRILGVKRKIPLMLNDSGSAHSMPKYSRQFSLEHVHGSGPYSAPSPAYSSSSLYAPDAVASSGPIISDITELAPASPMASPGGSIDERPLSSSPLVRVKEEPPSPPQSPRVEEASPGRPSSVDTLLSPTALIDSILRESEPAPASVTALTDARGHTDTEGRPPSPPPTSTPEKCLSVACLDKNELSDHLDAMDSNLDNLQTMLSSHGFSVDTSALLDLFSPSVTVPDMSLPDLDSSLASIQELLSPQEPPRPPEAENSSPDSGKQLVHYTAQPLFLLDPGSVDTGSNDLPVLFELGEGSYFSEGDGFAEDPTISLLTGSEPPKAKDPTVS
How it was run: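 Reporter mRNA induction in HepG2 is measured 24 h after dosing, using transiently transfected multiplexed cis-regulated reporter units. Signal comes from capillary electrophoresis of labelled RT-PCR products, with DMSO as negative control.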

[6] = ATG_MRE_CIS: Attagene CIS-FACTORIAL HepG2 Assay for human Metal Responsive Element (MRE) (AID 2282954); settings: HepG2 MRE cis-reporter transcription, Attagene multiplex; actives raise or lower the signal
How it was run: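 Fluorescent reporter fragments separated by capillary electrophoresis give mRNA induction for the MRE unit after 24 h treatment of transfected HepG2 cells. Endogenous transcription-factor activity is read; DMSO serves as negative control and baseline.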

[7] = target: Paired box protein Pax-6 (Homo sapiens) (UniProt P26367); experiment: ATG_Pax6_CIS: Attagene CIS-FACTORIAL HepG2 Assay for human Paired Box 6 (PAX6) (AID 2282956); settings: HepG2 CIS-FACTORIAL PAX6 reporter transcription, RNA readout; actives raise or lower the signal
Chain of Paired box protein Pax-6 (Homo sapiens) (P26367 whole entry, looked up): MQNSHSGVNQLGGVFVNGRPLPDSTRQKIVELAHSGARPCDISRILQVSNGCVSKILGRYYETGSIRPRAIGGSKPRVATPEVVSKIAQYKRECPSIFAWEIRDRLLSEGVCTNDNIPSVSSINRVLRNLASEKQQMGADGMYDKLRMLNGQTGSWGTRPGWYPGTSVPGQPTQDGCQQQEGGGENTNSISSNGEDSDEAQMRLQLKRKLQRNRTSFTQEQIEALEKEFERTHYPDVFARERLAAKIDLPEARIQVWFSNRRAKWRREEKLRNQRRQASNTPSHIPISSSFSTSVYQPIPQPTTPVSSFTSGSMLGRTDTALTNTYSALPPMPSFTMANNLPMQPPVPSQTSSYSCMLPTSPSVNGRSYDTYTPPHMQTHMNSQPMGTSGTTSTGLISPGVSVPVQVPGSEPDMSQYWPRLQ
How it was run: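 Transient MRTU transfection of HepG2 → compound exposure 24 h → TriZol RNA, oligo(dT) RT → PCR, 6-FAM primer extension, HpaI cut → capillary electrophoresis; activity fitted both directions against DMSO.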

[8] = ATG_M_06_CIS: Attagene CIS-FACTORIAL HepG2 Assay for M06 Transcription Factor (Internal Marker) (AID 2282950); settings: HepG2 Attagene CIS-FACTORIAL M06 internal marker reporter; actives raise or lower the signal
How it was run: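 Measured 24 h post-dosing in transiently transfected HepG2 cells, this internal-marker endpoint reports reporter mRNA via RT-PCR with fluorescent primer extension and capillary electrophoresis. DMSO served as negative control and baseline for bidirectional fitting.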

[9] = ATG_PBREM_CIS: Attagene CIS-FACTORIAL HepG2 Assay for human Phenobarbital-responsive Enhancer Module (PBREM) (AID 2282955); settings: HepG2 PBREM cis-reporter, Attagene multiplexed transcription; actives raise or lower the signal
How it was run: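 HepG2 cells transiently transfected with multiple cis-regulated reporter units measure endogenous transcription factor activity; 24 h compound exposure. Reporter mRNA quantified by RT-PCR, fluorescent labelling, HpaI digestion and capillary electrophoresis; bidirectional fit versus DMSO.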

Measured: outcome

OCC(O)c1ccccc1 (centres undefined)
not listed: [8] | [9]
inactive: all other assays above

C=CC(C)C#N (centres undefined)
not listed: [1]
inactive: all other assays above

OCc1ccc(Cl)cc1Cl
not listed: [1]
inactive: all other assays above

CC(C)=CCCC(C)CC(=O)O (centres undefined)
not listed: [2]
inactive: all other assays above

CC(C)CCOC(=O)c1ccccc1
not listed: [1]
inactive: all other assays above
